Test results reported in PubChem BioAssay (NCATS).
Records with an inconclusive call do not appear. A call without a number means that no potency is given here. Activity calls are given as the source filed them. Calls come from the whole dose curve; as a rule, active = well fitted inhibition curve with a large enough effect; inconclusive = small, poorly fitted or top-dose-only effect; inactive = flat fitted curve, though single readings scatter. Peptide text beside a SMILES is read from it.

Columns and labels:
Assay in all cases: qHTS profiling for inhibitors of Plasmodium falciparum proliferation (AID 504749); note: nearly all actives have a fitted effect of over 60% in size
Settings in all cases: P. falciparum in erythrocytes, SYBR Green DNA, 72 h; series mostly up to 28.7 µM
[1] = tested on: DFO2036
Method in brief: (§1)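 Infected RBCs, 0.3% parasitemia/2.5% Hct final; cpd 72 h, 37 C, 5% CO2; lysis buffer with saponin/triton/SYBR Green I, o/n RT dark; FI 485/535; norm. to artemisinin (0.29 uM) and DMSO.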

[2] = tested on: DIV14
Method in brief: as §1

[3] = tested on: DIV17
Method in brief: as §1

[4] = tested on: DIV30
Method in brief: as §1

[5] = tested on: Dd2
Method in brief: as §1

[6] = tested on: ECU
Method in brief: as §1

[7] = tested on: FAB9
Method in brief: as §1

[8] = tested on: GB4
Method in brief: as §1

[9] = tested on: HB3
Method in brief: as §1

[10] = tested on: ICS
Method in brief: as §1

[11] = tested on: JCK
Method in brief: as §1

[12] = tested on: N140
Method in brief: as §1

[13] = tested on: P93_24
Method in brief: as §1

[14] = tested on: P94_40
Method in brief: as §1

[15] = tested on: PAD
Method in brief: as §1

[16] = tested on: PC15
Method in brief: as §1

[17] = tested on: PC26
Method in brief: as §1

[18] = tested on: PC49
Method in brief: as §1

[19] = tested on: SC27B
Method in brief: as §1

[20] = tested on: TAB109
Method in brief: as §1
Potency is the fitted concentration of half-maximal effect.

Compound	Potency [1]	Potency [2]	Potency [3]	Potency [4]	Potency [5]	Potency [6]	Potency [7]	Potency [8]	Potency [9]	Potency [10]	Potency [11]	Potency [12]	Potency [13]	Potency [14]	Potency [15]	Potency [16]	Potency [17]	Potency [18]	Potency [19]	Potency [20]
C[C@@H]1CCC2[C@@H](C)[C@@H](O)O[C@@H]3O[C@@]4(C)CC[C@@H]1[C@@]23OO4 (stereo not given in full)	0.0016 µM (active)	0.003 µM (active)	0.0027 µM (active)	0.0024 µM (active)	0.001 µM (active)	0.0009 µM (active)	0.0009 µM (active)	0.0019 µM (active)	0.0028 µM (active)	0.001 µM (active)	10 µM (active)	0.0016 µM (active)	0.001 µM (active)	0.001 µM (active)	0.0014 µM (active)	0.0009 µM (active)	0.0027 µM (active)	0.0003 µM (active)	0.002 µM (active)	0.001 µM (active)
O=C1C(=O)c2ncccc2-c2cccnc21	1 µM (active)	0.953 µM (active)	0.953 µM (active)	1.51 µM (active)	1.12 µM (active)	2 µM (active)	7.94 µM (active)	0.849 µM (active)	1 µM (active)	0.631 µM (active)	10 µM (active)	1.26 µM (active)	0.891 µM (active)	0.794 µM (active)	0.794 µM (active)	0.891 µM (active)	1.07 µM (active)	3.55 µM (active)	2.82 µM (active)	1 µM (active)
C[C@H]1C[C@H]2[C@@H]3CCC4=CC(=O)C=C[C@]4(C)[C@@]3(F)[C@@H](O)C[C@]2(C)[C@@]1(O)C(=O)CO	inactive	inactive	inactive	inactive	inactive	inactive	inactive	inactive	inactive	inactive	inactive	inactive	inactive	inactive	inactive	inactive	inactive	inactive	inactive	inactive
CCOC(C)=O	inactive	inactive	inactive	inactive	inactive	inactive	inactive	inactive	inactive	inactive	inactive	inactive	inactive	inactive	inactive	inactive	inactive	inactive	inactive	inactive
O=C(O)CCC(=O)C(=O)O	inactive	inactive	inactive	inactive	inactive	inactive	inactive	inactive	inactive	inactive	inactive	inactive	inactive	inactive	inactive	inactive	inactive	inactive	inactive	inactive
CCCCC/C=C\C/C=C\CCCCCCCC(=O)O	inactive	inactive	inactive	inactive	inactive	inactive	inactive	inactive	inactive	inactive	inactive	inactive	inactive	inactive	inactive	inactive	inactive	inactive	inactive	inactive
Cc1cc(C(=O)NNCc2ccccc2)no1	inactive	inactive	inactive	inactive	inactive	inactive	inactive	inactive	inactive	inactive	inactive	inactive	inactive	inactive	inactive	inactive	inactive	inactive	inactive	inactive
C#CCOc1ccc2c(C)cc(=O)oc2c1	inactive	inactive	inactive	inactive	inactive	inactive	inactive	inactive	inactive	inactive	inactive	inactive	inactive	inactive	inactive	inactive	inactive	inactive	inactive	inactive
Cc1cn([C@H]2C[C@H](O)[C@@H](CO)O2)c(=O)[nH]c1=O	inactive	inactive	inactive	inactive	inactive	inactive	inactive	inactive	inactive	inactive	inactive	inactive	inactive	inactive	inactive	inactive	inactive	inactive	inactive	inactive
CC(=O)N[C@@H](CC(=O)O)C(=O)N[C@@H](CCC(=O)O)C(=O)O (Ac-Asp-Glu-OH)	inactive	inactive	inactive	inactive	inactive	inactive	inactive	inactive	inactive	inactive	inactive	inactive	inactive	inactive	inactive	inactive	inactive	inactive	inactive	inactive
COC(=O)[C@H]1[C@H]2C[C@@H]3c4[nH]c5ccccc5c4CCN3C[C@H]2C[C@@H](OC(=O)c2cc(OC)c(OC)c(OC)c2)[C@@H]1OC	0.355 µM (active)	0.19 µM (active)	0.239 µM (active)	0.135 µM (active)	0.0891 µM (active)	0.316 µM (active)	1.26 µM (active)	0.135 µM (active)	0.794 µM (active)	0.1 µM (active)	0.891 µM (active)	0.199 µM (active)	0.126 µM (active)	0.316 µM (active)	0.251 µM (active)	0.447 µM (active)	0.269 µM (active)	0.251 µM (active)	0.355 µM (active)	0.398 µM (active)
Cc1ccccc1	inactive	inactive	inactive	inactive	inactive	inactive	inactive	inactive	inactive	inactive	inactive	inactive	inactive	inactive	inactive	inactive	inactive	inactive	inactive	inactive
CC1=C(/C=C/C(C)=C/C=C/C(C)=C/C=C/C=C(C)/C=C/C=C(C)/C=C/C2=C(C)CCCC2(C)C)C(C)(C)CCC1	inactive	inactive	inactive	inactive	inactive	inactive	inactive	inactive	inactive	inactive	inactive	inactive	inactive	inactive	inactive	inactive	inactive	inactive	inactive	inactive
CCN(CC)Cc1cc(Nc2ccnc3cc(Cl)ccc23)ccc1O	0.0562 µM (active)	0.0809 µM (active)	0.114 µM (active)	0.181 µM (active)	0.0562 µM (active)	0.0316 µM (active)	0.0398 µM (active)	0.0405 µM (active)	0.0355 µM (active)	0.0398 µM (active)	0.0891 µM (active)	0.0708 µM (active)	0.0355 µM (active)	0.0089 µM (active)	0.0316 µM (active)	0.178 µM (active)	0.161 µM (active)	0.1 µM (active)	0.0708 µM (active)	0.0501 µM (active)
Nc1ncnc2c1ncn2[C@@H]1O[C@H](COP(=O)(O)OP(=O)(O)OP(=O)(O)O)[C@@H](O)[C@H]1O	inactive	inactive	inactive	inactive	inactive	inactive	inactive	inactive	inactive	inactive	inactive	inactive	inactive	inactive	inactive	inactive	inactive	inactive	inactive	inactive
CCCC(=O)O[C@]1(C(=O)CCl)[C@H](C)C[C@@H]2[C@H]3CCC4=CC(=O)C=C[C@]4(C)[C@@]3(F)C(=O)C[C@@]21C	0.891 µM (active)	6.01 µM (active)	6.75 µM (active)	4.26 µM (active)	3.16 µM (active)	2.51 µM (active)	7.94 µM (active)	2.39 µM (active)	2.82 µM (active)	3.55 µM (active)	10 µM (active)	3.16 µM (active)	3.98 µM (active)	4.47 µM (active)	4.47 µM (active)	3.55 µM (active)	3.01 µM (active)	10 µM (active)	2.82 µM (active)	3.16 µM (active)
CC(O)CO (stereo not given)	inactive	inactive	inactive	inactive	inactive	inactive	inactive	inactive	inactive	inactive	inactive	inactive	inactive	inactive	inactive	inactive	inactive	inactive	inactive	inactive
CCCC(=O)Nc1ncnc2c1ncn2C1OC2COP(=O)(O)OC2C1OC(=O)CCC (stereo not given)	inactive	inactive	inactive	inactive	inactive	inactive	inactive	inactive	inactive	inactive	inactive	inactive	inactive	inactive	inactive	inactive	inactive	inactive	inactive	inactive
CC1(C)S[C@@H]2[C@H](NC(=O)[C@@H](NC(=O)N3CCNC3=O)c3ccccc3)C(=O)N2[C@H]1C(=O)O	inactive	inactive	inactive	inactive	inactive	inactive	inactive	inactive	inactive	inactive	inactive	inactive	inactive	inactive	inactive	inactive	inactive	inactive	inactive	inactive
CCNC(=O)[C@@H]1CCCN1C(=O)[C@H](CCCN=C(N)N)NC(=O)[C@H](CC(C)C)NC(=O)[C@@H](Cc1c[nH]c2ccccc12)NC(=O)[C@H](Cc1ccc(O)cc1)NC(=O)[C@H](CO)NC(=O)[C@H](Cc1c[nH]c2ccccc12)NC(=O)[C@H](Cc1cnc[nH]1)NC(=O)[C@@H]1CCC(=O)N1	5.62 µM (active)	0.953 µM (active)	0.953 µM (active)	1.69 µM (active)	3.16 µM (active)	1.12 µM (active)	8.91 µM (active)	2.39 µM (active)	11.2 µM (active)	2.24 µM (active)	14.1 µM (active)	4.47 µM (active)	3.16 µM (active)	7.94 µM (active)	2.24 µM (active)	3.55 µM (active)	3.38 µM (active)	2.82 µM (active)	6.31 µM (active)	4.47 µM (active)
Cc1c(C)c2c(c(C)c1O)CC[C@@](C)(CCC[C@H](C)CCC[C@H](C)CCCC(C)C)O2	inactive	inactive	inactive	inactive	inactive	inactive	inactive	inactive	inactive	inactive	inactive	inactive	inactive	inactive	inactive	inactive	inactive	inactive	inactive	inactive
CC(C(=O)O)c1ccc(N2Cc3ccccc3C2=O)cc1 (stereo not given)	inactive	inactive	inactive	inactive	inactive	inactive	inactive	inactive	inactive	inactive	inactive	inactive	inactive	inactive	inactive	inactive	inactive	inactive	inactive	inactive
